Results filed as inconclusive are left out. Calls of active or inactive are those of the source. The call rests on the fitted dose curve; in most records, active means well fitted curve in the direction sought with a large enough effect in the repeat runs; inconclusive means weak or mixed curves; inactive means no such curve, though single readings can be large; an effect the other way counts as inactive or inconclusive.
Columns and labels:
[1] = qHTS RealTime-Glo MT Cell Viability Assay in HepG2 cells - 40 hour (AID 1224870); further: nearly all actives have a fitted effect of over 50% in size
Summary of the method: (§1)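 Real-time viability: cells seeded at 600 per well together with NanoLuc and cell-permeant prosubstrate, compounds added after 5 h incubation. Luminescence tracked at 0, 8, 16, 24, 32 and 40 h of exposure.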

[2] = A CellTox Green Cytotoxicity Assay to monitor cytotoxicity in HEK293 cells - 40 hour (AID 1224871); further: nearly all actives have a fitted effect of over 45% in size
Summary of the method: (§2)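 Cells (HEK293, 600/well) and dye reagent are dispensed together. After 5 h at 37 C, 23 nL compound is pinned in. Plates stay at 37 C for 40 h with fluorescence read at 0h, 8h, 16h, 24h, 32h and 40h.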

[3] = qHTS RealTime-Glo MT Cell Viability Assay in HEK293 cells - 16 hour (AID 1224872); further: top concentration of the series differs between compounds; nearly all actives have a fitted effect of over 50% in size
Summary of the method: (§3)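 Tox21 10K qHTS, HEK293, 600 cells/well, RealTime-Glo reagent co-dispensed with cells; 5 h preincubation, compound by pintool, 37 C, luminescence at 0–40 h.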

[4] = qHTS RealTime-Glo MT Cell Viability Assay in HepG2 cells - 8 hour (AID 1224873); further: nearly all actives have a fitted effect of over 55% in size
Summary of the method: as §1

[5] = qHTS RealTime-Glo MT Cell Viability Assay in HEK293 cells - 40 hour (AID 1224874); details: RealTime-Glo luminescence; max response: hits give low values; further: nearly all actives have a fitted effect of over 50% in size
Summary of the method: (§4)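 Real-time viability in HEK293: signal arises when living cells convert a prosubstrate for NanoLuc in the medium, so luminescence tracks viable cell number. Compound (23 nL, DMSO) added 5 h post-seeding; kinetic reads at 0–40 h, 37 C.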

[6] = A CellTox Green Cytotoxicity Assay to monitor cytotoxicity in HepG2 cells - 16 hour (AID 1224876); further: nearly all actives have a fitted effect of over 45% in size
Summary of the method: (§5)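 Cells and non-lytic dye reagent are dispensed together (600 HepG2 cells/well) and incubated 5 h before DMSO compound transfer. Kinetic fluorescence is then recorded in the same wells during 40 h at 37 C.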

[7] = qHTS RealTime-Glo MT Cell Viability Assay in HepG2 cells - 32 hour (AID 1224877); further: nearly all actives have a fitted effect of over 55% in size
Summary of the method: (§6)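 Cells + NanoLuc/prosubstrate dispensed (600 cells/well) → 5 h at 37 C/5% CO2 → compounds in DMSO transferred → 40 h incubation at 37 C, luminescence read at 0, 8, 16, 24, 32, 40 h.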

[8] = A CellTox Green Cytotoxicity Assay to monitor cytotoxicity in HepG2 cells - 24 hour (AID 1224878); further: nearly all actives have a fitted effect of over 45% in size
Summary of the method: as §5

[9] = A CellTox Green Cytotoxicity Assay to monitor cytotoxicity in HepG2 cells - 40 hour (AID 1224879); further: nearly all actives have a fitted effect of over 40% in size
Summary of the method: as §5

[10] = qHTS RealTime-Glo MT Cell Viability Assay in HEK293 cells - 0 hour (AID 1224880); further: top concentration of the series differs between compounds; nearly all actives have a fitted effect of over 45% in size
Summary of the method: as §4

[11] = A CellTox Green Cytotoxicity Assay to monitor cytotoxicity in HEK293 cells - 32 hour (AID 1224881); further: nearly all actives have a fitted effect of over 40% in size
Summary of the method: as §2

[12] = A CellTox Green Cytotoxicity Assay to monitor cytotoxicity in HepG2 cells - 32 hour (AID 1224883); further: nearly all actives have a fitted effect of over 50% in size
Summary of the method: as §5

[13] = A CellTox Green Cytotoxicity Assay to monitor cytotoxicity in HEK293 cells - 8 hour (AID 1224884); further: nearly all actives have a fitted effect of over 35% in size
Summary of the method: as §2

[14] = qHTS RealTime-Glo MT Cell Viability Assay in HepG2 cells - 16 hour (AID 1224885); further: nearly all actives have a fitted effect of over 50% in size
Summary of the method: as §6

[15] = qHTS RealTime-Glo MT Cell Viability Assay in HEK293 cells - 24 hour (AID 1224886)
Summary of the method: as §3

[16] = qHTS RealTime-Glo MT Cell Viability Assay in HEK293 cells - 8 hour (AID 1224887)
Summary of the method: as §4

[17] = A CellTox Green Cytotoxicity Assay to monitor cytotoxicity in HEK293 cells - 16 hour (AID 1224888); further: nearly all actives have a fitted effect of over 35% in size
Summary of the method: as §2

[18] = qHTS RealTime-Glo MT Cell Viability Assay in HepG2 cells - 0 hour (AID 1224889); further: nearly all actives have a fitted effect of over 50% in size
Summary of the method: as §6

[19] = A CellTox Green Cytotoxicity Assay to monitor cytotoxicity in HEK293 cells - 24 hour (AID 1224875)
Summary of the method: as §2

[20] = A CellTox Green Cytotoxicity Assay to monitor cytotoxicity in HepG2 cells - 0 hour (AID 1224882); further: nearly all actives have a fitted effect of over 35% in size
Summary of the method: as §5
On the % scale 0 is the no-effect control and ±100 the full control effect.

CCCCCCCCCCCCCC=O
inactive: activity change, negative = cytotoxic [1] -13.1% [at 6.97 µM] | cytotoxicity increase [2] 0.449% [at 6.97 µM] | activity change, negative = cytotoxicity [3] 1.71% [at 6.97 µM] | viability change, negative = cytotoxic [4] 0.248% [at 6.97 µM] | max response [5] 5.19% | cytotoxicity increase [6] 1.97% [at 6.97 µM] | activity change, negative = cytotoxic [7] -9.48% [at 6.97 µM] | cytotoxicity [8] 1.56% [at 6.97 µM] | cytotoxicity increase [9] 0.942% [at 6.97 µM] | activity change, negative = cytotoxicity [10] 8.28% [at 6.97 µM] | cytotoxicity increase [11] -0.0239% [at 6.97 µM] | cytotoxicity increase [12] 1.86% [at 6.97 µM] | cytotoxicity increase [13] -1.61% [at 6.97 µM] | activity change, negative = cytotoxic [14] 0.224% [at 6.97 µM] | activity change, negative = cytotoxicity [15] 6.14% [at 6.97 µM] | activity change, negative = cytotoxicity [16] 2.94% [at 6.97 µM] | activity change [17] -6.87% [at 6.97 µM, hits give high values] | activity change, negative = cytotoxicity [18] 15.5% [at 6.97 µM]

CN1CCC(=C2c3ccccc3CC(=O)c3sccc32)CC1
inactive: Potency [2] | Potency [3] | Potency [4] | max response [5] -28.2% | Potency [19] | Potency [6] | Potency [7] | Potency [8] | Potency [9] | Potency [10] | Potency [11] | Potency [20] | Potency [12] | Potency [13] | Potency [14] | Potency [15] | Potency [16] | Potency [17] | Potency [18]

C=COCC1CCC(CO)CC1 (stereo not drawn)
inactive: Potency [2] | Potency [3] | Potency [4] | max response [5] 11.5% | Potency [19] | Potency [6] | Potency [7] | Potency [8] | Potency [9] | Potency [10] | Potency [11] | Potency [20] | Potency [12] | Potency [13] | Potency [14] | Potency [15] | Potency [16] | Potency [18]

CC(NC(CCc1ccccc1)C(=O)O)C(=O)N1C(=O)N(C)CC1C(=O)O (stereo not drawn)
inactive: Potency [2] | Potency [3] | Potency [4] | max response [5] -1.88% | Potency [19] | Potency [6] | Potency [7] | Potency [8] | Potency [9] | Potency [10] | Potency [11] | Potency [20] | Potency [12] | Potency [13] | Potency [14] | Potency [15] | Potency [17] | Potency [18]

O=C(O)CN(CCOCCOCCN(CC(=O)O)CC(=O)O)CC(=O)O
inactive: cytotoxicity increase [2] 0.853% [at 0.29 µM] | activity change, negative = cytotoxicity [3] -0.382% [at 0.29 µM] | viability change, negative = cytotoxic [4] -0.725% [at 0.29 µM] | max response [5] 6.77% | activity change [19] 5.13% [at 0.29 µM, hits give high values] | cytotoxicity increase [6] -23.6% [at 0.29 µM] | activity change, negative = cytotoxic [7] 3% [at 0.29 µM] | cytotoxicity [8] -22.1% [at 0.29 µM] | cytotoxicity increase [9] -20% [at 0.29 µM] | activity change, negative = cytotoxicity [10] 4.27% [at 0.29 µM] | cytotoxicity increase [11] 6.54% [at 0.29 µM] | cytotoxicity [20] -19.1% [at 0.29 µM] | cytotoxicity increase [12] -22.8% [at 0.29 µM] | cytotoxicity increase [13] 1.88% [at 0.29 µM] | activity change, negative = cytotoxic [14] 0.683% [at 0.29 µM] | activity change, negative = cytotoxicity [15] -2.79% [at 0.29 µM] | activity change, negative = cytotoxicity [18] -0.153% [at 0.29 µM]

CCOC(C)(C)C
inactive: Potency [2] | Potency [3] | Potency [4] | max response [5] 7.98% | Potency [19] | Potency [6] | Potency [7] | Potency [8] | Potency [9] | Potency [10] | Potency [11] | Potency [20] | Potency [12] | Potency [13] | Potency [14] | Potency [15] | Potency [17] | Potency [18]

COC(=O)C1=C(C)NC(C)=C(C(=O)OC)C1c1ccccc1[N+](=O)[O-]
inactive: Potency [2] | Potency [3] | max response [5] -16.8% | Potency [19] | Potency [6] | Potency [7] | Potency [8] | Potency [9] | Potency [11] | Potency [20] | Potency [12] | Potency [13] | Potency [15] | Potency [16]

CC1=CC(C)C(C=O)CC1 (stereo not drawn)
inactive: Potency [2] | Potency [3] | Potency [4] | max response [5] -0.371% | Potency [19] | Potency [6] | Potency [7] | Potency [8] | Potency [9] | Potency [10] | Potency [11] | Potency [12] | Potency [13] | Potency [14] | Potency [15] | Potency [17] | Potency [18]

CCCCCCOC(=O)CCCCC(=O)OCCCCCC
inactive: Potency [2] | Potency [3] | Potency [4] | max response [5] 7.23% | Potency [19] | Potency [6] | Potency [7] | Potency [8] | Potency [9] | Potency [10] | Potency [11] | Potency [20] | Potency [12] | Potency [13] | Potency [14] | Potency [15] | Potency [16] | Potency [17] | Potency [18]
